Screen size: about 360,000 compounds; about 11,000 (3.1%) were called active. Inconclusive results (about 2%) are left out. The sample holds actives, similar compounds and a random draw of the others, so the mix is not that of the screen. Values without a mark were called inactive. Cut-off read from the data, not from the text of the source: active = fluorescence intensity above about 16000; inconclusive = no clear call, values can overlap the other calls; inactive = below that.

The experiment is described as follows: compound fluorescence in toxin protease inhibitor counterscreen, primary screen, artefact control for toxin protease inhibitor project, biochemical, multiplex microsphere, HTS (AID 624483). Particulars: compound autofluorescence counterscreen, microsphere flow cytometry; active compounds read high.
As to `CCSc1nc(-c2ccc(OC)cc2)cc(-c2ccc(OC)cc2)c1C#N`, the fluorescence intensity is 9530.

Take `COC(=O)C1C(=O)NCC1c1ccc(C)cc1` (configuration not stated): the fluorescence intensity is 15900.

`CC(C)(C)NC(=O)CSC(=Nc1ccccc1F)NC#N`: the fluorescence intensity is 21400 (active). To `CC(=O)c1cccc(-c2cnc3c(NC=O)cc(-c4ccc(N5CCN(C)CC5)cc4)cn23)c1` belongs 3240.

Regarding `Cc1cc(C)n2c(NCc3ccccc3)c(CC(C)C)nc2n1`, the fluorescence intensity is 6800.

Regarding `CC(Oc1ccc(F)cc1F)C(=O)/C=C/N(C)C` (configuration not stated), the fluorescence intensity was 24200 (active). `Cc1ccc(S(=O)(=O)N2CCCCC2)cc1NC(=O)CCNC(=O)c1ccccc1Cl`: the fluorescence intensity is 3400. In the case of `CCOC(=O)c1sc(NC(=O)c2sc(C)nc2C)nc1C`, the fluorescence intensity is 3060. To `CC1=C(C(=O)N(C(C)C)C(C)C)CC(CC(=O)NCC2CCCCC2)C(=O)N1Cc1ccccc1` (configuration not stated) belongs 5490; to `Cc1noc(C)c1CSc1nnc2ccc3ccccc3n12`, 23000 (active).

With `COc1ccc(Cl)cc1NC(=O)CN(C)C(=O)c1ccc2n[nH]nc2c1`, the fluorescence intensity was 7700. Turning to `CCOC(=O)C1CCN(Cc2nnc(-c3cccc(Br)c3)o2)CC1`, the fluorescence intensity was 3660. `CC1C(=O)N(Cc2cn(Cc3ccco3)nn2)CCS(=O)(=O)N1Cc1ccc(-c2cccc(CO)c2)cc1` (configuration not stated): the fluorescence intensity was 3680. Take `O=C(Nc1cccc(-c2nnc(-c3ccccc3)o2)c1)C1CCCO1` (configuration not stated): the fluorescence intensity was 8340. As to `C#CCSc1nnc(-c2sc3ccccc3c2Cl)o1`, the fluorescence intensity was 19600 (active). Regarding `CCCCC(=O)N(C)c1c(CC)nc2c(OCc3ccc(Cl)cc3Cl)cccn12`, the fluorescence intensity was 3970. Turning to `CCOC(=O)[C@H]1[C@H]2COc3ccc(Cl)cc3[C@@H]2N2C(=O)c3cc(C)ccc3NC(=O)[C@@]12C`, the fluorescence intensity is 3320. On to `CCC(Oc1ccccc1)C(=O)OCC(=O)Nc1c(C)nn(-c2ccccc2)c1C` (configuration not stated), for which the fluorescence intensity is 3640.

Take `O=C(Nc1nnc([C@H]2C[C@H](O)[C@@H](CO)O2)s1)c1cccc(Cl)c1`: the fluorescence intensity is 3090. Take `O=C(COc1ccc(S(=O)(=O)Nc2cccc(C(F)(F)F)c2)cc1)N1CCOCC1`: the fluorescence intensity is 4570. As to `CCOc1cc(C2C(C(=O)OC)=CN(C3CCCC3)C=C2C(=O)OC)cc(Br)c1O`, the fluorescence intensity was 8950. For the compound `CC(C)(C)NS(=O)(=O)c1ccc(NC(=O)NC2CCCCC2)cc1`, the fluorescence intensity was 17000 (active). Take `C#CCNC(=O)C[C@@H]1C[C@@]2(C(=O)OCC)CCCC=C2N(Cc2ccco2)C1=O`: the fluorescence intensity is 4250. In the case of `COc1ccccc1-c1cc(C(=O)N2CCCCC2)no1`, the fluorescence intensity was 4320. Turning to `CCOC(=O)Nc1ccc2c(c1)N(C(=O)CN1CCN3CCCC3C1)c1ccccc1CC2` (configuration not stated), the fluorescence intensity was 18500 (active). `CSc1ccccc1C(=O)NCc1ccccc1`: the fluorescence intensity is 3280. `Cc1noc(C)c1COc1ccc2ccc(=O)oc2c1`: the fluorescence intensity was 3400.

Consider `CCC(C)(C)NC(=O)CN(Cc1cccs1)C(=O)CNS(=O)(=O)c1ccc(F)cc1`, for which the fluorescence intensity was 4360.

For `CCOC(=O)c1cccc(NC(=O)CCc2c(C)nc3ncnn3c2C)c1`, the fluorescence intensity is 17600 (active). On to `Cc1ccccc1-n1c(C)cc(/C=C2\NC(=O)NC2=O)c1C`, for which the fluorescence intensity is 17400 (active).

For `Nc1nc(SCc2cccc(Br)c2)n[nH]1`, the fluorescence intensity was 3680. For the compound `Clc1ccccc1Nc1nc(NCc2cccs2)nc2ccsc12`, the fluorescence intensity was 2970.

Turning to `COc1cccc(C(=O)NC(=O)Nc2nc(C)cc(C(F)(F)F)n2)c1`, the fluorescence intensity was 4900.

On to `CSc1nc(-c2ccco2)nn1C(=O)c1ccccc1Cl`, for which the fluorescence intensity was 4950.

As to `CCCCn1nnnc1C(c1cc2ccccc2o1)N(C)Cc1ccc(Cl)c(Cl)c1` (configuration not stated), the fluorescence intensity is 5870.

Regarding `O=C(O)CSc1nnc(-c2ccc3c(c2)OCO3)n1-c1ccccc1`, the fluorescence intensity is 2040. Consider `CC(C)CCOc1ccc(C(=O)Nc2cc(S(=O)(=O)N3CCOCC3)ccc2N2CCOCC2)cc1`, for which the fluorescence intensity was 3010.

On to `O=C(c1cc(S(=O)(=O)N2CCOCC2)ccc1Cl)N1CCOCC1`, for which the fluorescence intensity is 5390. Consider `O=C(Nc1c(Br)cc2c(c1Br)Cc1ccccc1-2)C(F)(F)F`, for which the fluorescence intensity is 3730. With `Cc1ccccc1C(OCCN(C)C)C1CCCCC1` (configuration not stated), the fluorescence intensity was 2370. With `O=C1Cc2ccccc2Sc2ccc(Cl)cc21`, the fluorescence intensity is 6230. With `CC(C)Cn1cnc2c1c(=O)n(CC(O)c1ccccc1)c(=O)n2CC(C)C` (configuration not stated), the fluorescence intensity is 16100 (active). For the compound `CC(C)C(C)NC(=O)COc1ncnc2ccccc12` (configuration not stated), the fluorescence intensity was 2080. To `O=C(CC1NCCNC1=O)Nc1cc(Cl)cc(Cl)c1` (configuration not stated) belongs 7460; to `COc1ccc(C2C(C#N)=C(N)Oc3n[nH]c(C)c32)cc1CN1CCN(c2ccc(F)cc2)CC1` (configuration not stated), 24200 (active); to `CCc1nc2c(OCc3ccc(C(=O)OC)cc3)cccn2c1N(C)C(=O)C(C)C`, 3990. As for `Cc1ccc(-c2nc3ccc(Br)cn3c2Cc2ccccc2C(F)(F)F)cc1`, the fluorescence intensity was 5850. Take `Cc1ccc(S(=O)(=O)N2CCN(c3ccccc3)CC2)cc1C`: the fluorescence intensity is 4010. `CCOC(=O)C1CCN(c2ncnc3c2c(-c2ccccc2)cn3-c2ccc(C)cc2)CC1`: the fluorescence intensity is 3930.

Regarding `COc1ccc(/C=N/Nc2nc(-c3ccc(C)cc3)c(C#N)c(=O)[nH]2)cc1`, the fluorescence intensity was 3690.

For `Cc1cc(N2CCN(c3ccc(F)cc3)CC2)n2ncnc2n1`, the fluorescence intensity was 3960. For the compound `CC(C)c1cc(C(N)=O)c(NC(=O)c2cccc(COc3ccc(Br)cc3)c2)s1`, the fluorescence intensity is 22100 (active). In the case of `CN(CC(=O)Nc1ccccc1Cl)C(=O)COc1cccc2c1OC(C)(C)C2`, the fluorescence intensity is 5770.

Take `CCOC(=O)C1=C(CSc2nccn2C)NC(=O)NC1c1ccc(OC)cc1` (configuration not stated): the fluorescence intensity was 24300 (active). Consider `Cc1ccc(NC2=NC(c3ccccc3)n3c(nc(C)cc3=O)N2)cc1` (configuration not stated), for which the fluorescence intensity was 3910. Turning to `O=C(CN1CCOCC1)Nc1ccccc1`, the fluorescence intensity is 4280.

For the compound `O=C(NCCCN1CCCCC1)C1CC(=O)N(CCc2ccccc2)C1` (configuration not stated), the fluorescence intensity was 5320.

For `O=C1c2ccccc2C(=O)N1CCCCCCN1C(=O)c2ccccc2C1=O`, the fluorescence intensity was 3880. To `CCOC(=O)C1CCCCN1Cc1ccc(OC)c(OC)c1OC` (configuration not stated) belongs 21900 (active); to `Cc1ccc(C(=O)O)cc1S(=O)(=O)NCC1CCCO1` (configuration not stated), 8490.

Consider `O=C(CN(CC1CCCO1)C(=O)CNS(=O)(=O)c1ccccc1)NCc1ccccc1` (configuration not stated), for which the fluorescence intensity was 4900. `Cc1ccc([C@@H]2CC(=O)[C@@H]3CN(S(=O)(=O)c4ccc(C)cc4)[C@H](c4ccccc4F)C[C@@H]3N2S(=O)(=O)c2ccc(Cl)cc2)cc1`: the fluorescence intensity is 5790.

The record behind these values is PubChem BioAssay AID624483 (NMMLSC, 2012).
